A selection: hits, their analogues and other compounds. The true share with any hit is near 2.3%.
ANO1 block – TMEM16A chloride channel inhibitors, primary screen, cell-based, HTS. Anoctamin-1 (Mus musculus), Q8BHY3. HEK293 TMEM16A/YFP iodide influx fluorescence, ionomycin. normalized B-score (activity score, 25-100; higher = stronger inhibition) at 10 µM. actives 1.2% (n = 310,000);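 active means ratio plate-corrected score three or more library SD toward inhibition, starting fluorescence score within five deviations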;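 further: score derived from kinetic fluorescence span divided by baseline fluorescence per well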
Target sequence (Q8BHY3 whole entry, looked up): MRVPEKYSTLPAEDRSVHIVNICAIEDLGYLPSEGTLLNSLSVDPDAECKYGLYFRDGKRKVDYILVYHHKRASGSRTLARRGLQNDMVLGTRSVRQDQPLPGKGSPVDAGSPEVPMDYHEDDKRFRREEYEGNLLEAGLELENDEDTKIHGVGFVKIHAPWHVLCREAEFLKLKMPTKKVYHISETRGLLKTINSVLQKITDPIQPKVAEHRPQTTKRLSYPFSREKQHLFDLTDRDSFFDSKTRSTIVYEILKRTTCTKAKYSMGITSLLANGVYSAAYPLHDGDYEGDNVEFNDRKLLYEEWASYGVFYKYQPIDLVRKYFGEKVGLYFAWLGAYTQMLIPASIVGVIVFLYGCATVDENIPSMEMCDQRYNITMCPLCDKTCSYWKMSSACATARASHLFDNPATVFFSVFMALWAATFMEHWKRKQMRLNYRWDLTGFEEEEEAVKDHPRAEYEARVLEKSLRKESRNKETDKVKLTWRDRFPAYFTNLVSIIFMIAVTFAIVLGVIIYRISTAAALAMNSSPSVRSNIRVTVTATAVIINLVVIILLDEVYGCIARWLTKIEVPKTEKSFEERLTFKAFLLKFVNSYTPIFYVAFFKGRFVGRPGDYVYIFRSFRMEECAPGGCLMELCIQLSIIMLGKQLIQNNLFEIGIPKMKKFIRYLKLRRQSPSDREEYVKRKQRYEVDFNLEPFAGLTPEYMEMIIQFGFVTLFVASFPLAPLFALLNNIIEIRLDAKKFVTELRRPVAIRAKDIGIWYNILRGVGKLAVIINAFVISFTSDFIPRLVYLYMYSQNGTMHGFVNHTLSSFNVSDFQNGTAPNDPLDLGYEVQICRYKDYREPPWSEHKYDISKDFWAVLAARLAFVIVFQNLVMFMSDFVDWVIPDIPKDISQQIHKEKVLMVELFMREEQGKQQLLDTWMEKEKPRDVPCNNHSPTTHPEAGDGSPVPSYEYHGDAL
CHT allo act – CHT positive allosteric modulators, primary screen, cell-based, membrane potential dye, choline EC20; CHT-expressing cells; stronger effect = higher value; LV-AA mutant CHT in HEK293 cells; actives 0.49% (n = 310,000); B-score at 10 µM;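 active means initial fluorescence not abnormally high and integrated response B-score, plate-corrected, over 3 SD above library mean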
TMEM16A act – TMEM16A chloride channel activators or potentiators, primary screen, cell-based, HTS. B-score at 10 µM. HEK293 TMEM16A/YFP-H148Q/I152L, iodide quench fluorescence; stronger effect = lower value. Anoctamin-1 (Mus musculus), Q8BHY3. actives 0.3% (n = 340,000);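 active means fluorescence-ratio B-score plate-corrected deviation score at least 3 library SD below zero, with starting fluorescence score within 5 deviations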;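 further: channel opened by trigger with iodide after compound preincubation; score built on the fluorescence ratio of max minus min over baseline; more negative score means more quench and so TMEM16A activation or potentiation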
CHT block – inhibitors of human choline transporter CHT | B-score at 10 µM | actives 0.86% (n = 310,000) | CHT-expressing cells, membrane potential dye, choline response; stronger effect = lower value | High affinity choline transporter 1 (Homo sapiens), Q9GZV3;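 active means B-score over 3 SD under the library average, and starting fluorescence ratio not unusually high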;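 further: choline stimulus applied at its EC90 after an EC20 pre-addition; B-score computed on integrated fluorescence ratio after choline addition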
CHT activ conf – CHT activators, confirmation, cell-based, membrane potential dye, duplicate; shares compounds with CHT allo act; CHT-expressing cells, membrane potential dye fluorescence (FDSS); % of choline EC20–EC90 response window; HEK293 expressing CHT LV-AA mutant; choline added at its EC20; activation, % at 10 µM; actives 91% (n = 2,500); AID 504833, 2011;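 active means primary screen active, with duplicate mean activation above negative control mean plus 3 SD, cut at about 11% in these data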
HEK293 MP dye – membrane potential response in parental HEK293 cells, counter-screen for CHT activator project, cell-based, membrane potential dye; actives 62% (n = 2,500); membrane potential dye fluorescence (FDSS); measured after EC20 choline addition; AID 623908, 2012; shares compounds with CHT allo act; ratio readout change at 10 µM, hits read low;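 active means duplicate-averaged ratio beyond 3 SD from buffer wells, up or down, though filed actives are nearly all decreases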
Starred values were filed as active, the others as inactive; i = inactive; . = not tested or not shown.

SMILES | ANO1 block | CHT allo act | TMEM16A act | CHT block | CHT activ conf | HEK293 MP dye
Nc1ccc2c(c1)C(=O)c1ccccc1-2 | i | i | i | i | . | .
COc1ccc(-n2nc(C)c3c(=O)c4c([nH]c32)CCCC4)cc1 | i | i | i | i | . | .
CCOC(=O)CNc1c(-c2ccc(O)cc2)nc2ccccn12 | i | i | . | i | 56* | -44*
N#Cc1ccc(-c2nc3cc(Cl)ccc3c(=O)n2O)cc1 | i | i | i | i | . | .
COc1ccc(C(=O)OCC(=O)Nc2ccc(Cl)c(C(F)(F)F)c2)c(OC)c1OC | i | 7.6* | i | i | 4 | i
C=CCSc1nnc(N2C(=O)C(O)=C(C(=O)c3ccco3)C2c2ccccc2F)s1 (stereo not given) | i | i | i | i | . | .
Cc1csc(NC(=O)C(C)N2C(=O)c3ccccc3S2(=O)=O)n1 (stereo not given) | i | i | i | i | 11* | i
O=C(NCC(c1ccco1)N1CCc2ccccc21)c1ccccc1F (stereo not given) | i | i | i | i | . | .
Cc1ccn2c(Nc3ccccc3C)c(-c3cccnc3)nc2c1 | i | i | i | i | 41* | -49*
COC(=O)c1c(C)[nH]c(C(=O)CN(C)CC(=O)Nc2cccc(F)c2)c1C | . | . | i | . | . | .
Cc1oc(-c2ccc(Cl)cc2)nc1CN1CCC(C(=O)NCCCN2CCCC2=O)CC1 | i | i | i | i | . | .
CC(C)CC1(C2CCCC2)NC(=O)NC1=O (stereo not given) | . | . | i | . | . | .
CCCC1c2ccc(C)n2CCN1C(=O)Nc1ccccc1Cl (stereo not given) | i | i | i | i | . | .
Cc1cccn2c(=O)c3cc(C(=O)NC4CCS(=O)(=O)C4)sc3nc12 (stereo not given) | i | 6.4* | i | i | 51* | -43*
CC/C(=C/c1sc2ccc(C)cc2[n+]1CCCS(=O)(=O)[O-])SC | i | 6.8* | . | i | 48* | i
CCOC(=O)c1sc2ncnc(N3CCN(CC)CC3)c2c1C | i | i | i | i | 45* | -43*
O=Cc1cccn1Cc1ccc(Cl)cc1Cl | i | i | i | i | . | .
c1ccc(OCc2nc(-c3ccncc3)no2)cc1 | i | i | i | i | . | .
O=C(CCc1ccccc1)NCC(c1ccco1)N1CCc2ccccc21 (stereo not given) | i | 7.5* | i | i | 14* | i
CS(=O)(=O)NCCNc1ncc(C(F)(F)F)cc1Cl | i | i | i | i | . | .
COCCNC(=O)/C(C#N)=C/c1c(N2CCN(c3ccccc3)CC2)nc2ccccn2c1=O | i | i | i | i | . | .
O=C(Nc1cccnc1)c1ccc2c(c1)C(=O)N(Cc1cccnc1)C2=O | i | i | i | i | 16* | -39*
CCOc1cc(CNCCSc2nnnn2C)cc(Br)c1OCc1ccccc1 | i | 7* | i | i | 15* | i
CCCCCCCCCn1c2c(c(=N)c3c1CCC3)CCCC2 | . | . | i | . | . | .
O=C(COC(=O)c1cc[n+]([O-])cc1)Nc1ccc(Cl)cc1C(F)(F)F | i | i | i | i | . | .
SMILES | ANO1 block | CHT allo act | TMEM16A act | CHT block | CHT activ conf | HEK293 MP dye
Cc1ccc(S(=O)(=O)Nc2ccc(C(=O)NCCCN3CCOCC3)cc2)cc1[N+](=O)[O-] | i | i | i | i | 16* | i
O=C(NCC(c1ccco1)N1CCCC1)c1ccccc1Sc1ccc(C(F)(F)F)cc1[N+](=O)[O-] (stereo not given) | i | i | i | i | 26* | i
Cn1c(=NC(=O)C2=NNC(=O)CC2)sc2ccccc21 | i | 6.9* | i | i | 54* | -32*
O=S1(=O)N=C(c2ccccc2)c2ccccc21 | i | i | i | i | . | .
CCC(CC)c1nnc(NC(=O)c2nc3nc(C)cc(C)n3n2)s1 | i | 7.3* | i | i | 30* | -31*
Cc1ccccc1NC(=O)Cc1nc(COC(=O)c2ccccn2)cs1 | i | i | i | i | . | .
COc1cc(OC)c2nc(C)c3c(c2c1)N(c1ccc(O)cc1)CC3 | i | 6.4* | i | i | 34* | -42*
CC(C)c1ccc(O)c(NC(=O)c2ncn[nH]2)c1 | i | i | i | i | . | .
CCC(=O)NCCc1nc2cc(NC(=O)c3cccc([N+](=O)[O-])c3)ccc2n1C | i | i | i | i | 32* | -26*
CN(C)CC1CCCCC1C1(O)c2ccccc2CSc2sccc21 (stereo not given) | i | i | i | i | 13* | i
CCOC(=O)C1(CCOc2ccccc2)CCN(Cc2ccc(-n3cccn3)cc2)CC1 | 25* | 6.3* | i | i | 27* | i
CN(C)C(/C=C/Nc1cccc(Br)c1)=C(C#N)C#N | i | i | i | i | 49* | -42*
Cc1nnc2sc(-c3cccc(NC(=O)c4cccnc4)c3)nn12 | i | 7.9* | i | i | 35* | -49*
Cc1cc(Cl)ccc1OC(C)C(=O)NCCCCc1ccccc1 (stereo not given) | i | i | i | i | . | .
COc1cccc(NC(=O)N2CCCC2C(=O)NCc2ccc(Cl)cc2)c1 (stereo not given) | i | i | i | i | . | .
CN(C)c1ccc(C(=O)Nc2nc3c(s2)CCCC3)cc1 | i | i | i | i | . | .
NNc1ccc2c(C(F)(F)F)cc(C(F)(F)F)nc2n1 | i | i | i | i | . | .
Cc1nc2ccc(Br)cc2c2c1CC(CO)O2 (stereo not given) | i | 6.9* | i | i | 53* | -53*
Cc1ccc(-c2nn3c(C)nnc3s2)cc1NC(=O)c1cccnc1 | i | 8.3* | i | i | 59* | -54*
CCCCn1c(N)c(-c2nc3ccccc3o2)c2c([N+](=O)[O-])nn(C)c(=O)c21 | i | i | i | i | . | .
Cc1cc(Oc2ccc3ccccc3c2)nc(SCC(=O)c2ccccc2)n1 | i | 8* | i | i | 53* | i
Cc1ccc[n+](Cc2ccc([N+](=O)[O-])cc2)c1 | i | i | i | i | . | .

Screens deposited in PubChem by Johns Hopkins Ion Channel Center.
